Data taken from the supplement of paper PMC3334620.
In all, about 33,000 sequences were measured (“E-score (-0.5 to 0.5)”: median about -0.016, highest 2% from about 0.3 on). For the sample, the highest values were picked, then their nearest neighbours and some sequences at random.

molecular target: T1, Yer184c (UniProt P39961); assay: PBM E-score (8-mer binding enrichment) (E-score (-0.5 to 0.5)); higher = stronger / more preferred TF binding; conditions: protein concentration: 100 nM; construct: GST-full length
T1 sequence: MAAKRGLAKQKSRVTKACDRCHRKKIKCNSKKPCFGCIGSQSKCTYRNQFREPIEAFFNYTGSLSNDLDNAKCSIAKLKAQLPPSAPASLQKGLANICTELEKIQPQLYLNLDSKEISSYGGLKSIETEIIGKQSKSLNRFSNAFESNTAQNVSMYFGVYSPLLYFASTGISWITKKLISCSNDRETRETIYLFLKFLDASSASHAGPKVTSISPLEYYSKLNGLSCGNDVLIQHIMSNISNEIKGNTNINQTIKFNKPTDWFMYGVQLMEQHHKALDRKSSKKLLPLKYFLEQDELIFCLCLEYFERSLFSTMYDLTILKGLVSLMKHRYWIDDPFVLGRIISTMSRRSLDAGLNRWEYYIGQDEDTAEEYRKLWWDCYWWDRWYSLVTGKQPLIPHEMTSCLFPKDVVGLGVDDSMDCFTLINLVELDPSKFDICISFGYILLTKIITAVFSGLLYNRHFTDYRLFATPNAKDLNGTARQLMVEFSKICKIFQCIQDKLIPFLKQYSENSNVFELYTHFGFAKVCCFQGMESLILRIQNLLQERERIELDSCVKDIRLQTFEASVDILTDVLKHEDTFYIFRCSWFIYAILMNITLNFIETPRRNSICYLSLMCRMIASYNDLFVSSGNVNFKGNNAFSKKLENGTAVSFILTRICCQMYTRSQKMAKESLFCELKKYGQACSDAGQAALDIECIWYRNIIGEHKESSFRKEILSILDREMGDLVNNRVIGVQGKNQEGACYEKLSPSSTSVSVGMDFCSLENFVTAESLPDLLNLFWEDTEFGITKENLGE
Procedure, shortened: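 E-scores (a modified Wilcoxon-Mann-Whitney statistic) were assigned by the Universal PBM Analysis Suite to every ungapped eight-base word pooled with its reverse complement. The input came from universal all-10-mer Agilent arrays made double-stranded by primer extension and probed with GST-tagged yeast transcription factors at about 100-200 nM. Fluorescent anti-GST detected bound protein, and masliner normalised the scans.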

Sequence	PBM E-score
CACAAGCC	-0.0115
ATAATATG	0.132
GCCGAACC	0.323
CGGCCACA	0.194
TCCGGCCA	0.218
ATTTATTC	0.329
ACCCAGTG	-0.306
CTATTTAA	0.0903
AGCGGAAT	0.0752
CTTCGGCC	0.272
GGGTAGAA	-0.0545
ACGGAACC	0.329
GCCGGATA	0.354
AGATTAGG	-0.068
AGTTCCAG	-0.101
CTCCAGAG	-0.154
AATCGGCC	0.146
GAGCCGAC	0.0364
CTAGCAGC	-0.0845
GGCCGGTA	0.248
AAATTATT	0.212
GTCGGAAC	0.217
ACGTCGCT	-0.239
AACCGGAT	0.366
CGGAACGA	0.306

Sequence	PBM E-score
ATCGGATA	0.369
CCGGGTTC	0.356
CTGCCGCA	-0.117
ATCAACTA	0.178
AGTTCCTG	-0.18
ATTAACCC	0.0664
ACCACAAG	-0.0787
GGGCGACC	-0.167
CATCGCAG	-0.28
ATCCGGTA	0.206
CAGCTTCG	-0.0525
GCGCCCTA	-0.135
ACGCCGAG	0.328
ACGCGGAG	0.143
AGACCCCG	0.08
AATCCGAT	0.275
GTCGGATA	0.122
AGGCGATA	-0.12
GCCGGCCA	0.348
ACAACCGA	0.261
AACGCCAG	0.0264
ATTGCCCA	-0.102
ACCCAATA	-0.0358
GAAACGGA	0.294
GATCCGCA	0.0531

Sequence	PBM E-score
GCGGGACC	-0.0189
GCGGTTGA	0.113
CAGTGGAC	-0.0743
CAGATCCC	-0.21
ATTCTGCC	0.201
CTTCGCGA	0.0769
AATGTTAT	0.184
AATTCGGT	0.301
GCCCGGAC	0.192
CCGAACGA	0.245
GGGATAGA	-0.186
AGGCCGAA	0.302
CGGCTCAA	0.314
ACCTCACT	-0.0518
ATGCCGTA	0.196
CCTCAACA	0.126
AAAGCCGC	0.188
TCCGGAAA	0.449
CGAAACTA	0.0737
AGACCGAT	0.0681
TTACCGAA	0.336
AGTATATG	0.0296
CAGAGCAA	0.108
TTCAGAAA	0.0478
AACCGGAC	0.212

Sequence	PBM E-score
ACGGCACC	-0.0473
GCCGGGAC	0.263
CGAATGCA	0.0594
GCGCCAAA	-0.00708
ACGGCCCA	-0.0167
ACGGCGAT	0.188
CACCCGGC	0.15
AGGCTCAG	-0.163
CACCCCCA	-0.206
CGCCGGAA	0.368
ATTCGATC	0.111
GGATTCCC	-0.173
GAAGTACA	0.0369
CCGCCGCA	0.0998
ATTCGCCC	-0.127
TCGGCACA	0.307
AGAGACAC	-0.119
TCCGAAAA	0.264
GGGCAACC	-0.121
CCTTGCCA	-0.0398
GTACGGAA	0.28
CCACCACA	-0.093
ACGACCGG	0.0371
AATACCGG	0.336
TCCGGCAA	0.339

Sequence	PBM E-score
ATCTCGGA	0.31
ATGACCTG	-0.0827
CCGGACAA	0.29
TCTATGCA	0.0433
TCGCACAA	-0.0958
GAGGCCCA	-0.319
GTCTCGCA	-0.0807
CATTCCGG	0.318
CAAATGAG	-0.104
CCTTACCG	0.114
CGCGGAGA	0.308
AGCGGATC	0.204
AGCCGAAC	0.279
AAACCGGA	0.306
CCACAGTC	-0.3
AGGAATTA	0.0841
GGAGTAAA	0.134
ACGAATCC	0.115
CGGCATGA	0.313
AAACAATA	0.282
GATCTGAC	-0.0541
AAACGCCG	0.334
CCACGGAA	0.338
AAATATAA	0.327
AAGAAACC	0.129

Sequence	PBM E-score
CAACCGAA	0.258
CCGGAAGA	0.344
ATCAGTAA	0.166
GTCTTAAC	-0.122
CTCGGATC	0.241
GTAACTCA	-0.0122
GAGCAACA	0.128
ATTCGGAA	0.353
CTGCCGTC	-0.066
GCGGCAAA	0.107
ATAGCCGG	0.388
AAGAAATG	0.227
CAGAGGGG	-0.286
AATTCCGT	0.328
GAGCCGAA	0.372
ATTGTTCA	0.112
CCGGCTTC	0.307
CGGCGCAC	0.216
CGGCACCG	0.346
TACGGAAA	0.362
TCGAAAAA	0.169
CCTTCGCA	-0.0813
CGCAAGTA	0.0344
AGAATTTA	0.121
CTCTCGTA	-0.204

Sequence	PBM E-score
AATAATAT	0.333
CCCGGAGA	0.222
ATTTAGAC	0.121
ATGCACCC	-0.147
AACCGGCC	0.318
AGTCGGAC	0.0344
GTACAATA	0.188
AAGGCCGA	0.338
CGAACTTC	0.13
AGGGAACA	0.00359
CCGGTACG	-0.00725
ATACTCTG	0.006
CTGGGTTA	-0.115
AAGAGGCC	-0.172
ATAAAACC	-0.0255
TCGCGTCA	-0.0846
GTGCCGTA	0.16
ATTCCGTC	0.149
ATGCCGGA	0.36
GTGCAGAA	0.0359
CAAACGGA	0.267
CTCTTATA	0.145
AGCCCGGG	0.268
CAATATAA	0.243
AAGCGAGT	0.225

Sequence	PBM E-score
AGAGCTTA	0.0135
CACACCGG	0.0348
ACTGGCAA	-0.0748
CAACAGCG	-0.182
CCTCCGTA	-0.0207
CCGGTCCA	0.0407
GAATCTGC	0.12
CTATCGGA	0.319
AAAGTTAT	0.134
CCGGAATA	0.339
CATTCGGC	0.269
CTCCGAAA	0.266
TGTTTCAA	0.153
CGGTTAAG	0.269
GCCGAATA	0.361
ATATTATG	0.261
TCCGAGGA	0.196
AGATATCC	0.0863
CGATGCAA	-0.00579
TATCCGCA	0.293
AAGGACAA	0.0335
GTTTCAGA	0.0364
CTCCAAGC	-0.181
GAGTATGC	-0.00892
ACACTAGC	-0.101

Sequence	PBM E-score
ACCGGGAA	0.28
AGCCGGAG	0.402
GTCGCGAC	0.315
CCGATTCC	0.164
ATTTGCCA	-0.0738
AAACCCGC	0.135
AATTCCCA	-0.123
CTTGTCTC	0.0611
CGCGGAGC	0.171
CTCCGGGC	0.0789
GCTCGGAA	0.334
ATTTATTA	0.216
AAATATAT	0.305
AATCGGAC	0.152
AGCCGAGC	0.318
AGAGCCGC	0.0235
AGCGCCGG	0.351
TATATTAA	0.274
CTCTAAGC	0.0215
